Screens as filed in PubChem.
esBAF inh = inhibitors of esBAF chromatin remodeling in mouse ES cells; Bmi1-luciferase knock-in reporter, 24 h; 100% = twice the neutral-well signal; reporter increase, % at 12.5 µM; actives 2% (n = 350,000); in the data active means activation above about 40%; inconclusive means no clear call, values can overlap the other calls;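 further: 0% = median of the plate's neutral control wells and 100% = double that signal; a rise in the Bmi1 reporter signal indicates esBAF inhibition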
TRPM1 prom inh = MITF TRPM1 promoter inhibition in SK-MEL-5 cells | inhibition, % at 12.5 µM | SK-MEL-5 TRPM1 promoter luciferase, 24 h | actives 0.83% (n = 330,000);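 active means mean inhibition across replicates of 60% or more, whatever share of single replicates reaches that level; inconclusive means some that reach 60%, reason not given; inactive means mean inhibition across replicates below 60%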
PAX8 inh HTS = lowers PAX8-driven luciferase in RMG-I cells; RMG-I TPO-luciferase reporter, SteadyGlo, 24 h; inhibition, % at 12.6 µM; actives 1.2% (n = 360,000);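 active means mean replicate inhibition at least 60% with every replicate also reaching 60%; inconclusive means only one of the two criteria is met; inactive means mean below 60% and not all replicates reaching 60%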;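 further: luciferase light reporting Pax8 driven TPO promoter activity; plate controls were median of neutral control wells for no effect and mitoxantrone controls for full effect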
Wnt bcat act = activators of Wnt/beta-catenin signaling | actives 1.2% (n = 300,000) | Wnt/beta-catenin reporter cell assay, activator, plate reader | activation, % at 9.35 µM; in the data active means activation above about 30%, passing the limit was not always enough; inconclusive means no clear call, values can overlap the other calls;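 further: 0% = neutral control wells and 100% = positive control wells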
EWS-Fli block = blocks EWS/Fli oncoprotein-driven transcription; AID 651661; A673 NR0B1-luciferase reporter, viability-normalised; inhibition, % at 12.6 µM; actives 0.67% (n = 350,000);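 active means mean inhibition of at least 50% after viability correction, with every replicate also passing that limit; inconclusive means mean reaches 50% but only one of two replicates passes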;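 further: firefly luciferase signal divided by Alamar Blue viability fluorescence both relative to DMSO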
MITF act = activators of MITF-driven TRPM1 promoter activity in SK-MEL-5 cells; SK-MEL-5 TRPM1-promoter luciferase, 24 h; % of positive control, neutral wells = 0; activation, % at 12.5 µM; actives 0.75% (n = 300,000); AID 588334;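 active means mean activation of at least 80% with every replicate also reaching 80%; inconclusive means mean reaches 80% but some replicate falls short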;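 further: 0% = neutral control wells and 100% = parthenolide positive control wells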
* marks the source's active call; other numbers are inactive results; ? = inconclusive; / = no result shown. Hits are enriched below; roughly 4% of the tested compounds scored in any of these assays.

SMILES	esBAF inh	TRPM1 prom inh	PAX8 inh HTS	Wnt bcat act	EWS-Fli block	MITF act
c1csc(-c2csc(-c3cccs3)n2)c1	53.0*	-35.7	-152.4	26.0	/	/
CCCNC(=O)N1C[C@@H](O)COC[C@H]2O[C@H](CC(=O)N3CCCCC3)CC[C@@H]21	-1.1	/	-5.3	/	-5.7	/
Nc1cc(SCc2ccc([N+](=O)[O-])cc2)ncn1	9.7	-13.6	/	36.7*	-1.6	21.1
CN1C(=O)c2cc(NC(=O)NC3CCCC3)ccc2OC[C@H]2O[C@H](CC(=O)O)CC[C@H]21	-3.9	/	-12.4	/	-5.8	/
CCN1C(=O)/C(=C\N(C(C)=O)c2ccccc2)OC1=S	44.6*	-9.6	/	/	/	5.6
O=[N+]([O-])c1cc(/C=N/NC(=S)Nc2ccccc2Cl)ccc1Cl	45.6*	?	3.7	-7.5	23.6	-63.8
c1ccc2c(NCC3CCCO3)nc(N3CCCCC3)nc2c1 (stereo unspecified)	0.8	5.1	63.4*	3.3	2.3	-4.4
N#CC(Cc1ccccc1OC(F)F)c1nc2ccccc2[nH]1 (stereo unspecified)	/	-4.6	75.7*	-0.7	-9.9	4.1
C[C@H](CO)N1C[C@H](C)[C@H](CN(C)C(=O)Nc2ccc(C(F)(F)F)cc2)Oc2ccc(NC(=O)Nc3ccc(F)cc3)cc2C1=O	6.1	/	/	/	1.0	/
CN1CCN(C(=O)C[C@@H]2CC[C@H]3[C@@H](COC[C@@H](O)CN3C(=O)Nc3ccc4c(c3)OCO4)O2)CC1	23.8	/	-102.4	/	-57.9	/
C[C@H]1CN([C@@H](C)CO)C(=O)Cc2cc(NS(=O)(=O)c3ccc(Cl)cc3)ccc2O[C@@H]1CN(C)Cc1ccc(Oc2ccccc2)cc1	-0.6	/	47.8	/	60.2*	/
CC(C)NC(=O)N(C)C[C@@H]1Oc2c(NC(=O)Nc3ccccc3)cccc2C(=O)N([C@@H](C)CO)C[C@H]1C	9.9	/	-21.6	/	-3.7	/
CCC(=O)N1[C@H](CO)[C@@H](c2ccccc2-c2cccc(C)c2)[C@@H]1C#N	/	/	8.9	/	-4.4	/
CCc1cccc(NC(=O)NC(=O)Cn2nnc(C(=O)OC)c2C(=O)OC)c1	/	-5.4	-3.2	-2.4	-6.5	2.9
O=C(Nc1cc(-c2nc3ncccc3o2)ccc1Cl)c1ccc([N+](=O)[O-])o1	17.9	79.3*	36.0	3.1	49.2	-79.3
COc1ccc(N=Nc2ccc(N)nc2N)cc1	16.5	-65.6	-84.5	40.7*	-81.9	67.2
CCc1cc2c(=O)c(-c3cnn(-c4ccccc4)c3)coc2c(CN2CCOCC2)c1O	53.6*	-31.9	-22.7	-0.7	/	34.2
Cc1ccc(S(=O)(=O)N[C@@H]2CC[C@@H](CC(=O)N3CCN(c4ccccc4)CC3)O[C@@H]2CO)cc1	9.7	/	3.0	/	5.2	/
CC(C)C(=O)Nc1nnc(COc2ccc(Cl)cc2)s1	/	-7.1	-8.6	23.5	4.9	/
O=C(CCN1CCCCC1)NCC[C@@H]1CC[C@@H](NC(=O)c2ccc(F)cc2)[C@H](CO)O1	-2.8	/	-32.5	/	-10.3	/
C[C@H](CO)N1C[C@H](C)[C@H](CN(C)Cc2ccc3c(c2)OCO3)OCCCC[C@H](C)Oc2ccc(NS(=O)(=O)c3ccc(Cl)cc3)cc2C1=O	4.9	/	76.1*	/	9.6	/
CCCN(C)C[C@H]1OCc2cnnn2CCCC(=O)N([C@@H](C)CO)C[C@H]1C	-1.1	/	-11.0	/	-7.2	/
CC1C(O)=C(c2nc3ccccc3[nH]2)C(=N)N1c1ccccc1 (stereo unspecified)	48.0*	-17.3	/	/	/	30.3
COCCNC(=O)c1ccc2c(Cl)c3c(nc2c1)CCC3	?	-93.0	-21.5	35.9*	-51.3	100.0*
N=C1C(c2nc3ccccc3[nH]2)=C(O)CN1c1ccccc1	62.7*	-42.3	/	5.6	/	44.6
SMILES	esBAF inh	TRPM1 prom inh	PAX8 inh HTS	Wnt bcat act	EWS-Fli block	MITF act
Cc1ccc(CCNC(=O)C2CCC(=O)N(Cc3ccccc3F)C2)o1 (stereo unspecified)	54.6*	-24.3	-231.7	17.2	/	24.7
COc1ccc(O)c(C(=O)c2cnn(-c3ccccc3)c2)c1	52.6*	-20.2	-38.6	-2.0	-68.0	32.4
Cc1ccc(C(=O)N/N=C\c2ccccc2[N+](=O)[O-])cn1	53.3*	-57.9	-133.7	27.0	-46.3	61.0
Fc1ccc(/C=N/Nc2ccccn2)cc1	/	-26.3	-133.2	?	-38.0	32.5
CC1=Nc2cc(C(=O)NCCCOC(C)C)ccc2Sc2ccc(C)cc21	/	37.6	28.0	-14.1	58.8*	-39.4
Cc1ccsc1C(=O)OCC(=O)Nc1sccc1C(N)=O	88.3*	-88.4	-111.9	/	/	/
CC(=O)NC[C@@H]1[C@@H](c2ccc(-c3ccccc3)cc2)[C@H](CO)N1C(=O)C1CC1	-8.1	/	-22.4	/	6.0	/
COc1ccc(N=Nc2cc(C)ccc2O)cc1	/	-50.0	-132.1	53.8*	0.6	60.0
O=C(C[C@@H]1CC[C@H]2[C@@H](COC[C@H](O)CN2S(=O)(=O)c2cccc(Cl)c2)O1)Nc1ccc(-c2ccccc2)cc1	-4.1	/	67.4*	/	3.9	/
Cc1noc(C)c1NC(=O)N(C)C[C@@H]1Oc2c(NC(=O)c3ccc(-c4nccs4)cc3)cccc2C(=O)N([C@@H](C)CO)C[C@@H]1C	-1.8	/	/	/	0.0	/
C#CCOCCOCCOCCNc1nc(N2CCN(C(=O)CCCCCCCCCCNC(=O)[C@@H](CCSC)n3cc(CCO)nn3)CC2)nc(N2CCN(C(=O)CCCCCCCCCCNC(=O)[C@H]([C@@H](C)CC)n3cc(CCCCN=C(N)N)nn3)CC2)n1	-7.6	62.7*	/	/	/	-62.8
O=C(Nc1cccc(F)c1)c1ccc(-c2ccccc2Cl)o1	75.2*	-62.7	/	/	/	60.1
CO[C@@H]1CN(C)C(=O)c2cc(NC(=O)c3ccccc3F)ccc2OC[C@@H](C)N(CC2CC2)C[C@@H]1C	3.5	/	78.9*	/	6.9	/
CCC(=O)N(C)C[C@H]1Oc2ncc(C3=CCCC3)cc2C(=O)N([C@@H](C)CO)C[C@@H]1C	0.9	/	/	/	-4.6	/
COc1ccc(S(=O)(=O)Nc2ccc3c(c2)CC(=O)N([C@H](C)CO)C[C@@H](C)[C@H](CN(C)Cc2ccc(Oc4ccccc4)cc2)O3)cc1	11.9	/	-4.8	/	15.6	/
C[C@@H]1CCCCO[C@H](CN(C)S(=O)(=O)c2ccc(F)cc2)[C@H](C)CN([C@@H](C)CO)C(=O)c2cc(NC(=O)CCCN(C)C)ccc2O1	-6.9	/	-39.4	/	8.1	/
COc1cc(/C=N/NC(=O)c2nnn(-c3nonc3N)c2C)ccc1OCc1ccc(Cl)cc1	56.2*	/	-115.1	0.1	-70.4	/
